Source: PubChem BioAssay (EPA / NIEHS)
Records with an inconclusive call do not appear. Calls of active or inactive are those of the source. The calls were made as follows, unless noted: active = hit-call score of the fitted dose curve at least 0.9, where 1 is the maximum; inconclusive = response in the unintended direction; inactive = score below 0.9.

Columns and labels:
[1] = molecular target: human CYP2D6, CYP2D6 (gene 1565) (UniProt P10635); assay: NVS_ADME_hCYP2D6: NovaScreen (NVS) CYP450-related Enzyme Activity (ADME) Assay for human CYP2D6 (AID 2283107)
In short: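 Biochemical fluorescence assay, insect-cell-derived enzyme. Read at 1 h; inhibition taken from loss of signal against acetonitrile. Screened at 10 uM in duplicate, with concentration series for actives.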

[2] = molecular target: Retinoic acid receptor alpha (Homo sapiens) (UniProt P10276); assay: NVS_NR_hRARa_Agonist: NovaScreen (NVS) Nuclear Receptor Binding Assay for human Retinoic Acid Alpha Receptor Agonism (RAR) (AID 2283361)
In short: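 Compounds screened at 25 uM, duplicate, then in concentration series if active. Detection: TR-FRET gain of signal versus DMSO after 2 h with cell-free extracted RARα.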

[3] = STM_H9_OrnithineISnorm_perc: Stemina devTOX quickPredict H9 human embryonic stem cell (hESC)-based Assay for Ornithine (ORN) Metabolite Biomarker, Normalized (AID 2283712; active = hit-call score of the fitted dose curve at least 0.9, where 1 is the maximum; inactive = score below 0.9;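 also: ornithine released into spent medium during last day measured by mass spectrometry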)
In short: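 Ornithine in spent medium from the last 24 h of a 72 h exposure, deproteinised and quantified by UPLC-HRMS against an isotope-labelled internal standard, expressed relative to 0.1% DMSO. Pluripotent H9 cells; compound refreshed every 24 h.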

[4] = STM_H9_CystineISnorm_perc: Stemina devTOX quickPredict H9 human embryonic stem cell (hESC)-based Assay for Cystine (CYSS) Metabolite Biomarker, Normalized (AID 2283713; active = hit-call score of the fitted dose curve at least 0.9, where 1 is the maximum; inactive = score below 0.9)
In short: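 Cystine in spent media from the last 24 h of a 72 h H9 hESC exposure (daily re-dosing), measured by UPLC-HRMS. Values normalized to isotopic internal standard, then to 0.1% DMSO; viability via CellTiter-Fluor.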

[5] = STM_H9_NormalizedViability: Cytotoxicity Assessment at 120 hours in the Stemina devTOX quickPredict H9 human embryonic stem cell (hESC)-based Assay (AID 2283784)
In short: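 Viability endpoint: background-corrected CellTiter-Fluor RFU expressed relative to the 0.1% DMSO mean on each plate. Undifferentiated H9 cells were treated with daily re-dosing and media change, and loss of signal was fitted.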

[6] = CCTE_Mundy_HCI_Cortical_NOG_NeuronCount: CCTE's Neurite Outgrowth Assay in rat cortical cells for Neuron Count, Mundy Lab (AID 2284236);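 also: neurons counted by imaging betaIII-tubulin and Hoechst stained cortical cells; cells exposed to compound for about 48 hours before fixation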
In short: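 Read-out: neuron number by high-content imaging of betaIII-tubulin (Alexa Fluor-488) and Hoechst-labelled rat primary cortical cells.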

[7] = molecular target: human Vascular Endothelial Growth Factor Receptor 1 (VEGFR1), FLT1 (gene 2321) (UniProt P17948); assay: NVS_ENZ_hVEGFR1: NovaScreen (NVS) Enzymatic Assay for human Vascular Endothelial Growth Factor Receptor 1 (VEGFR1) (AID 2283226)
In short: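 Kinase activity of recombinant human VEGFR1 was read by fluorescence after electrophoretic separation of product from substrate, 1 h post-dosing; initial duplicate single-point testing at 25 uM, followed by concentration-series follow-up, with DMSO as baseline.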

[8] = molecular target: human CYP1A2, CYP1A2 (gene 1544) (UniProt P05177); assay: NVS_ADME_hCYP1A2: NovaScreen (NVS) CYP450-related Enzyme Activity (ADME) Assay for human CYP1A2 (AID 2283102)
In short: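 Inhibition scored as decrease in fluorescent product versus acetonitrile negative control. Enzyme: insect-cell recombinant human CYP1A2, substrate-specific, cell-free. Reading at 0.5 h; 10 uM duplicate initial screen with positive and negative controls on every plate.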

[9] = molecular target: human Aurora Kinase A - serine/threonine-protein Kinase 6 (AurA), AURKA (gene 6790) (UniProt O14965); assay: NVS_ENZ_hAurA: NovaScreen (NVS) Enzymatic Assay for human Aurora Kinase A - serine/threonine-protein Kinase 6 (AurA) (AID 2283142)
In short: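 Recombinant human AurA activity read by fluorescence after mobility-shift separation of product from substrate; 1 hour incubation. Chemicals first run in duplicate at 25 uM, then concentration series to 50 uM if over threshold; fitted relative to DMSO.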

CDK2 (gene 1017) = CDK2 (gene 1017) (UniProt P24941); assay: NVS_ENZ_hCDK2: NovaScreen (NVS) Enzymatic Assay for human Cyclin-Cependent Kinase 2 (CDK2) (AID 2283144)
In short: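 Compounds screened in duplicate at 25 uM, then in singleton concentration-response to a maximum of 50 uM, against recombinant CDK2; kinase activity read 1 hr after dosing by fluorescence with mobility-shift separation of substrate and product.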

[10] = molecular target: human Thyroid hormone Receptor beta (TRb), THRB (gene 7068) (UniProt P10828); assay: ATG_hTRb_XSP1: Attagene TRANS-FACTORIAL Multi-Species (XSP1) HepG2 Assay for human Thyroid hormone Receptor beta (TRb) (AID 2283808)
In short: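 Readout is reporter mRNA induction measured by RT-PCR, fluorescent labelling and capillary electrophoresis, fitted upward relative to DMSO. Transiently transfected human HepG2 cells expressing NR-Gal4 chimeras were dosed for 24 h, medium containing 3 nM 6-alpha-fluorotestosterone.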

[11] = molecular target: zebrafish Thyroid Hormone Receptor beta (TRb), thrb (gene 30607) (UniProt Q9PVE4); assay: ATG_zfTRb_XSP1: Attagene TRANS-FACTORIAL Multi-Species (XSP1) HepG2 Assay for zebrafish Thyroid Hormone Receptor beta (TRb) (AID 2283809)
In short: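 HepG2 cells transiently transfected with multiplexed GAL4-UAS reporter units expressing chimeric zebrafish TRb–Gal4. Dosed 24 h with 3 nM 6-alpha-fluorotestosterone present; reporter mRNA measured by RT-PCR, HpaI digestion and capillary electrophoresis; gain of signal versus DMSO.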

[12] = system: zebrafish Estrogen Receptor (ER2b), gene 317733; assay: ATG_zfER2b_XSP2: Attagene TRANS-FACTORIAL Multi-Species (XSP2) HepG2 Assay for zebrafish Estrogen Receptor (ER2b) (AID 2283823);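 also: fitted upward as reporter gain over DMSO so potency reflects activation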
In short: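 Transcriptional induction measured as reporter mRNA (RT-PCR, fluorescent capillary electrophoresis) in transiently transfected HepG2 cells after 24 h dosing; DMSO served as negative control and baseline.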

[13] = ATG_M_32_XSP2: Attagene TRANS-FACTORIAL Multi-Species (XSP2) HepG2 Assay for M19 Transcription Factor (Internal Marker) (AID 2283826)
In short: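 An internal background marker among multiplexed transfected reporters in HepG2 liver cells was measured 24 h after dosing. Androgen receptor stimulation came from 3 nM 6-alpha-fluorotestosterone and 1.5 nM norgestrel.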

[14] = system: frog Estrogen Receptor (ER2), gene 100174814; assay: ATG_frER2_XSP2: Attagene TRANS-FACTORIAL Multi-Species (XSP2) HepG2 Assay for frog Estrogen Receptor (ER2) (AID 2283828)
In short: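 Induction of reporter mRNA, baseline set by DMSO, is the endpoint. The panel was run in transfected HepG2 cells over 24 h, with 3 nM 6-alpha-fluorotestosterone and 1.5 nM norgestrel present to stimulate androgen receptor.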

[15] = molecular target: zebrafish Thyroid Hormone Receptor alpha (TRa), thraa (gene 30670) (UniProt Q98867); assay: ATG_zfTRa_XSP2: Attagene TRANS-FACTORIAL Multi-Species (XSP1) HepG2 Assay for zebrafish Thyroid Hormone Receptor alpha (TRa) (AID 2283832);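 also: actives raise zebrafish TRa-Gal4 reporter transcript above DMSO baseline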
In short: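 Chimeric zebrafish TRa-Gal4 activity read in transfected human HepG2 as GAL4-UAS reporter transcripts, 24 h post-dose, via RT-PCR with labeled primer extension and capillary electrophoresis. Medium also carries 3 nM 6-alpha-fluorotestosterone and 1.5 nM norgestrel; DMSO baseline.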

[16] = system: turtle Thyroid Hormone Receptor, alpha (TRa), gene 101949057; assay: ATG_trTRa_XSP2: Attagene TRANS-FACTORIAL Multi-Species (XSP1) HepG2 Assay for turtle Thyroid Hormone Receptor, alpha (TRa) (AID 2283834);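 also: hits raise reporter mRNA over the DMSO baseline so AC50 marks activators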
In short: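 Multiplexed TRANS reporter assay; HepG2 carrying NR-Gal4 constructs treated 24 h. mRNA of the GAL4-UAS reporter quantified via labelled RT-PCR fragments on a genetic analyzer, vs DMSO negative control.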

[17] = molecular target: human Thyroid hormone Receptor alpha (TRa), THRA (gene 7067) (UniProt P10827); assay: ATG_hTRa_XSP2: Attagene TRANS-FACTORIAL Multi-Species (XSP2) HepG2 Assay for human Thyroid hormone Receptor alpha (TRa) (AID 2283838)
In short: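 Reporter transcripts were read by RT-PCR with fluorescent primer extension, HpaI digestion and capillary electrophoresis. These came from HepG2 cells carrying multiplexed TRa-Gal4 TRANS constructs, harvested 24 hours after dosing. The medium also held 6-alpha-fluorotestosterone (3 nM) and norgestrel (1.5 nM), and increases were fitted against DMSO.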

[18] = molecular target: frog Thyroid hormone Receptor alpha (TRa), thra-a (gene 397942) (UniProt P15204); assay: ATG_frTRa_XSP2: Attagene TRANS-FACTORIAL Multi-Species (XSP2) HepG2 Assay for frog Thyroid hormone Receptor alpha (TRa) (AID 2283839)
In short: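 Chimeric frog TRα-GAL4 activity in human liver cells measures reporter transcript induction 24 h post-dose. Detection uses RT-PCR, HpaI-digested labelled products and fluorescence capillary electrophoresis; DMSO serves as negative control.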

[19] = molecular target: human Thyroid hormone Receptor beta (TRb), THRB (gene 7068) (UniProt P10828); assay: ATG_hTRb_XSP2: Attagene TRANS-FACTORIAL Multi-Species (XSP2) HepG2 Assay for human Thyroid hormone Receptor beta (TRb) (AID 2283840);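 also: actives raise reporter mRNA so potency reflects agonist-like gain of signal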
In short: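 Gain-of-signal reporter transcription, referenced to DMSO, was measured in transiently transfected HepG2 after 24 h exposure; labeled RT-PCR products were resolved by capillary electrophoresis. Assay medium included 3 nM 6-alpha-fluorotestosterone and 1.5 nM norgestrel.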

human Thyroid hormone Receptor beta (TRb), THRB (gene 7068), sequence (P10828 whole entry, looked up, the tested form may be a part): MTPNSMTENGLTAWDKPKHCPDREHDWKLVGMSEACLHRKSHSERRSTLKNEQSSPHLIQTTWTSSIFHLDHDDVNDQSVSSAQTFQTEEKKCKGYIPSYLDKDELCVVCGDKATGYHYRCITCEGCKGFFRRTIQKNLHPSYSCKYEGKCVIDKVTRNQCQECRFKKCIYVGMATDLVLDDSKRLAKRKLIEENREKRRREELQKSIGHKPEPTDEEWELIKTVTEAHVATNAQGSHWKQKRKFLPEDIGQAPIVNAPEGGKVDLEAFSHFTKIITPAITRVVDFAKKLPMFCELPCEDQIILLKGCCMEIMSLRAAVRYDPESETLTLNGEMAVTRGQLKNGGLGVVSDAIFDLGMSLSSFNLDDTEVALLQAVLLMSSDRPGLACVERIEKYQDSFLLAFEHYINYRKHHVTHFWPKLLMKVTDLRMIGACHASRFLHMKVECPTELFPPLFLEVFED
human Thyroid hormone Receptor alpha (TRa), THRA (gene 7067), sequence (P10827 whole entry, looked up, the tested form may be a part): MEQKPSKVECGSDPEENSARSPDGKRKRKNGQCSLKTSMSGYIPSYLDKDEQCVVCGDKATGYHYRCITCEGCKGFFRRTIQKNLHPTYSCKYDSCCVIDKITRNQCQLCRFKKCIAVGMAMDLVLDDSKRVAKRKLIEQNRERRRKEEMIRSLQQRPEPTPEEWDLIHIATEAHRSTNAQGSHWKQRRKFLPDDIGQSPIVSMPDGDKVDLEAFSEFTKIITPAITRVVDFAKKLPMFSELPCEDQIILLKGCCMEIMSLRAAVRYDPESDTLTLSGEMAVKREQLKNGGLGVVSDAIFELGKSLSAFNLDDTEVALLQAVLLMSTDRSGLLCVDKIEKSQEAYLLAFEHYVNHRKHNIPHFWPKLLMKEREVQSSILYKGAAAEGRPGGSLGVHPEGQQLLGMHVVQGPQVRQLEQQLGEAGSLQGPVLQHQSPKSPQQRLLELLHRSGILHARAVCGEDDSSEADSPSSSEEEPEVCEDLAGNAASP
zebrafish Thyroid Hormone Receptor alpha (TRa), thraa (gene 30670), sequence (Q98867 whole entry, looked up, the tested form may be a part): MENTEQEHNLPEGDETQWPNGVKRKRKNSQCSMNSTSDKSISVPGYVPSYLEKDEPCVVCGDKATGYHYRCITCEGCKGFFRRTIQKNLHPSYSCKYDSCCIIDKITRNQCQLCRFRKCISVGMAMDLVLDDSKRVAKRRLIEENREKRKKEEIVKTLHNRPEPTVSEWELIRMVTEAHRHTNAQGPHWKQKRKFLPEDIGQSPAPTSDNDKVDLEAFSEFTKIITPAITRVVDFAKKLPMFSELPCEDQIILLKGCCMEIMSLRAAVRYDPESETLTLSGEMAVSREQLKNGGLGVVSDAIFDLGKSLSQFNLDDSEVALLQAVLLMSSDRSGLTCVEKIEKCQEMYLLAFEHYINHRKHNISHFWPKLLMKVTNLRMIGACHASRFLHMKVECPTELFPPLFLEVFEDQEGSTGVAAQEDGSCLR
frog Thyroid hormone Receptor alpha (TRa), thra-a (gene 397942), sequence (P15204 whole entry, looked up, the tested form may be a part): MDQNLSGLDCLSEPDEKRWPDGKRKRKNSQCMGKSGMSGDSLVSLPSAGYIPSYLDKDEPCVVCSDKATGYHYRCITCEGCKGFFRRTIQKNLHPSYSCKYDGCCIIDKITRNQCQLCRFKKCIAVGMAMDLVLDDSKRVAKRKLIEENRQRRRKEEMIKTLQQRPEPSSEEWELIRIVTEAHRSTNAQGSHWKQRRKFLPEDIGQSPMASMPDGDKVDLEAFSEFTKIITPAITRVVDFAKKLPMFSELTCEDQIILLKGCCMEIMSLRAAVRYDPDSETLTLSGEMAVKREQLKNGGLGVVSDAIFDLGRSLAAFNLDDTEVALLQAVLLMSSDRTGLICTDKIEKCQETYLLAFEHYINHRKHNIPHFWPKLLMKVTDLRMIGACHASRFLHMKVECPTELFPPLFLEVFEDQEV
zebrafish Thyroid Hormone Receptor beta (TRb), thrb (gene 30607), sequence (Q9PVE4 whole entry, looked up, the tested form may be a part): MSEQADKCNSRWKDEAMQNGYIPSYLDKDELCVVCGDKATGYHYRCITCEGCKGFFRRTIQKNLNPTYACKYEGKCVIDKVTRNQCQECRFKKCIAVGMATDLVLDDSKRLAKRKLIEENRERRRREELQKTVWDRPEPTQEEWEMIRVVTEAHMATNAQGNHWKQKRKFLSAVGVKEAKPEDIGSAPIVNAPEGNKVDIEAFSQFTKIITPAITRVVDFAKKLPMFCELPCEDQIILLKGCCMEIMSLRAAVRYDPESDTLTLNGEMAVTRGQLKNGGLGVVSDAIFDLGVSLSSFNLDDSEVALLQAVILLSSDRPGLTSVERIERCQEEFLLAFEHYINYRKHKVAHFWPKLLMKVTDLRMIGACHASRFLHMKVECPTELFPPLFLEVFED
human CYP1A2, CYP1A2 (gene 1544), sequence (P05177 whole entry, looked up): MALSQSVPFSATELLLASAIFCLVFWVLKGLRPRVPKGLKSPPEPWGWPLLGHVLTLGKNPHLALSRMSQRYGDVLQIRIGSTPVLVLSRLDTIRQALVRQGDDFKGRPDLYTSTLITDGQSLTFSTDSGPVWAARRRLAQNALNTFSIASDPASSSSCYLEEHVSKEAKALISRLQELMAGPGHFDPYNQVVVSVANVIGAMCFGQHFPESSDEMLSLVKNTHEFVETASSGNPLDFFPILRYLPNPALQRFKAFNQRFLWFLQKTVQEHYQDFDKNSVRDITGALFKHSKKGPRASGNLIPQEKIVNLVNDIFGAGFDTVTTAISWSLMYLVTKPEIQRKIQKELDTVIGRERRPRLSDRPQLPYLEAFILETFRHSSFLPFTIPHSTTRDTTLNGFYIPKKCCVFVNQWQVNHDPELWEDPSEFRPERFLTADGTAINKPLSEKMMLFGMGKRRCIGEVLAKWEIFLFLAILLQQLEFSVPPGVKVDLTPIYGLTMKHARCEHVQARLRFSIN
Retinoic acid receptor alpha (Homo sapiens), sequence (P10276 whole entry, looked up): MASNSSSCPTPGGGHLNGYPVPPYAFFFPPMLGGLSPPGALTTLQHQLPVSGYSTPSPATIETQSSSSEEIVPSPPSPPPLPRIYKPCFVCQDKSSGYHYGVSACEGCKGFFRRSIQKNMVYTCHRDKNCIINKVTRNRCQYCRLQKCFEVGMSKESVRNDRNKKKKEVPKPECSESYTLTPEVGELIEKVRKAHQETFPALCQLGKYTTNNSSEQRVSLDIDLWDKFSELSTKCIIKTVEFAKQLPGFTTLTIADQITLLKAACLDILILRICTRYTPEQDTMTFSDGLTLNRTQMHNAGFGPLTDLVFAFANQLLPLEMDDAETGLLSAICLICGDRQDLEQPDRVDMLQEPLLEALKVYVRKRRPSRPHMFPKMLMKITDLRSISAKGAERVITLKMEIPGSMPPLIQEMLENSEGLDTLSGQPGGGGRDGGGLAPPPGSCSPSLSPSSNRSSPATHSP
human CYP2D6, CYP2D6 (gene 1565), sequence (P10635 whole entry, looked up): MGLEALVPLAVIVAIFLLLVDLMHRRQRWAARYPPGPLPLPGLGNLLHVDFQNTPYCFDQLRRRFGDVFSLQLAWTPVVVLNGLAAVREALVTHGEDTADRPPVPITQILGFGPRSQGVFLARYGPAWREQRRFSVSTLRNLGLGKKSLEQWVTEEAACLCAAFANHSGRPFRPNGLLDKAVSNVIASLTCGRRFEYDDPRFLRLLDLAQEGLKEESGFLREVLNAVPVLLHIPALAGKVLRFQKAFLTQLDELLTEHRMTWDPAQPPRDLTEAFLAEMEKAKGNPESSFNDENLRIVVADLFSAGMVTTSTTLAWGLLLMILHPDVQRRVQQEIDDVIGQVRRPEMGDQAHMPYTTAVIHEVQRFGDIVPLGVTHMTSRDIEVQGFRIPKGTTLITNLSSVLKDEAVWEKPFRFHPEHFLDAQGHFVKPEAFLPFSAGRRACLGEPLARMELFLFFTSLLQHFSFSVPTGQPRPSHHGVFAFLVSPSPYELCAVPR
human Aurora Kinase A - serine/threonine-protein Kinase 6 (AurA), AURKA (gene 6790), sequence (O14965 whole entry, looked up): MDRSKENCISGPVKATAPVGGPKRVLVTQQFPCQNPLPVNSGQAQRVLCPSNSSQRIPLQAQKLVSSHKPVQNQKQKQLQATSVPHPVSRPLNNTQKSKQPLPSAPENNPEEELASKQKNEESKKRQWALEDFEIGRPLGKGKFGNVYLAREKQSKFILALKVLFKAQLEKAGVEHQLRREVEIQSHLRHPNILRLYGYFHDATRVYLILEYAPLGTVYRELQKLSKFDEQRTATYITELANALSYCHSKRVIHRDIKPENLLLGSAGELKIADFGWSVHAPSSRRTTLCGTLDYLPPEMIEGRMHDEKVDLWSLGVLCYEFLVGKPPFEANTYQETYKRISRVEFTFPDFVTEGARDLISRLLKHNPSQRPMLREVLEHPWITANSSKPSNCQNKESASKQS

## Nc1ccc(-c2ccc(N)c(N)c2)cc1N
[1]
  AC50: 4.48 µM (active)

## O=C=Nc1ccccc1
[2]
  AC50: 9.8 µM (active)

## Cc1ccc(OP(=O)(Oc2ccc(C)cc2)Oc2ccc(C)cc2)cc1 (tested in a mixture with another compound)
[3]
  outcome: inactive
[4]
  AC50: 58.4 µM (active)
[5]
  outcome: inactive
[6]
  AC50: 25.6 µM (active)

## BrCBr
[7]
  outcome: inactive

## N#CCCCCC#N
[8]
  outcome: inactive
[9]
  outcome: inactive
CDK2 (gene 1017)
  outcome: inactive

## CC(C)(c1cc(Cl)c(O)c(Cl)c1)c1cc(Cl)c(O)c(Cl)c1
[10]
  outcome: inactive
[11]
  outcome: inactive
[12]
  AC50: 25.7 µM (active)
[13]
  outcome: inactive
[14]
  AC50: 5.92 µM (active)
[15]
  outcome: inactive
[16]
  outcome: inactive
[17]
  outcome: inactive
[18]
  outcome: inactive
[19]
  outcome: inactive

## CC(C)CCCCCCCOC(=O)c1ccccc1C(=O)OCCCCCCCC(C)C
[10]
  outcome: inactive
[11]
  outcome: inactive
[12]
  outcome: inactive
[13]
  outcome: inactive
[14]
  outcome: inactive
[15]
  outcome: inactive
[16]
  AC50: 100 µM (active)
[17]
  outcome: inactive
[18]
  outcome: inactive
[19]
  outcome: inactive
